Experimental data: PubChem BioAssay
Several values for one entry are separate records, joined by “and”; a condition that tells them apart may be missing. Equal values may be shown once. Activity calls are given as the source filed them. Unless noted, no stated cut-off is given here; in the data, active means nuclear beta-catenin stimulation mostly above about 4.2% (no sharp cut-off); inactive means mostly below about 10%.

Legend:
[1] = Wnt pathway potentiators raising nuclear beta-catenin – imaging, WNT3A-conditioned medium, mouse C2C12, NPC library, primary screen (AID 1117326); conditions: stronger effect = higher value
[2] = stimulators of insulin release from INS-1E, primary screen, cell-based, 5 mM glucose, NPC library (AID 1117329;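 active means compound raises insulin release from rat beta cells at 5 mM glucose, no numeric limit stated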); conditions: rat INS-1E insulin secretion, at 10 µM, stronger effect = higher value
[3] = GLP1 release stimulators, primary, NCI-H716, NPC library (AID 1117341;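 active means compound raises GLP1 secretion from the human gut endocrine cells, with no numeric limit stated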); conditions: NCI-H716 cells, at 10 µM, stronger effect = higher value
[4] = growth inhibition of GSK3B-pretreated HCT116 cells – cell-based, CellTiter-Glo, 0.2 to 20 µM (AID 1117336;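 active means compounds lowering colon cancer cell viability after pretreatment blocking the GSK3B kinase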); conditions: HCT116 viability after GSK3B inhibitor, at 20 µM, stronger effect = higher value
[5] = inhibition of endothelial tube formation, primary screen, imaging, VEGF stimulated, CD31 staining, tube area, NPC library (AID 1117340;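 active means compound that reduces growth-factor-driven endothelial tube area in a mixed cell culture, no cutoff stated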); conditions: VEGF-stimulated ADSC/ECFC co-culture, at 10 µM, stronger effect = higher value
[6] = HCT116 colon cancer cell growth inhibition, primary screen, CellTiter-Glo luminescence, NPC library (AID 1117342;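 active means compounds that lower survival of HCT116 colon cancer cells in the luminescence readout, no numeric limit stated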); conditions: at 20 µM (top of the series)
[7] = reduced SW480 viability measured with CellTiter-Glo, NPC library, primary (AID 1117343;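 active means compounds that lower viability of the colon cancer cells in the luminescence readout, with no numeric limit stated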); conditions: CellTiter-Glo luminescence; at 20 µM (top of the series) unless noted
[8] = NPC library primary testing for decreased DLD-1 cell viability via CellTiter-Glo (AID 1117346;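 active means compounds that lower survival of DLD-1 colon cancer cells in the luminescence readout, no cutoff given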); conditions: DLD-1 viability, CellTiter-Glo luminescence; at 20 µM (top of the series)
[9] = target: NAD(+) hydrolase SARM1 (Homo sapiens) (UniProt Q6SZW1); assay: blocking NAD cleavage by SARM1 SAM-TIR – cell lysate, NAD-Glo luminescence (AID 1508614;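 active means compound whose remaining NAD level is above about 45 nM, limit read from the data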); conditions: SAM-TIR HEK293T lysate NADase, at 1 µM, stronger effect = higher value
Sequence of NAD(+) hydrolase SARM1 (Homo sapiens) (Q6SZW1 whole entry, looked up, the tested form may be a part): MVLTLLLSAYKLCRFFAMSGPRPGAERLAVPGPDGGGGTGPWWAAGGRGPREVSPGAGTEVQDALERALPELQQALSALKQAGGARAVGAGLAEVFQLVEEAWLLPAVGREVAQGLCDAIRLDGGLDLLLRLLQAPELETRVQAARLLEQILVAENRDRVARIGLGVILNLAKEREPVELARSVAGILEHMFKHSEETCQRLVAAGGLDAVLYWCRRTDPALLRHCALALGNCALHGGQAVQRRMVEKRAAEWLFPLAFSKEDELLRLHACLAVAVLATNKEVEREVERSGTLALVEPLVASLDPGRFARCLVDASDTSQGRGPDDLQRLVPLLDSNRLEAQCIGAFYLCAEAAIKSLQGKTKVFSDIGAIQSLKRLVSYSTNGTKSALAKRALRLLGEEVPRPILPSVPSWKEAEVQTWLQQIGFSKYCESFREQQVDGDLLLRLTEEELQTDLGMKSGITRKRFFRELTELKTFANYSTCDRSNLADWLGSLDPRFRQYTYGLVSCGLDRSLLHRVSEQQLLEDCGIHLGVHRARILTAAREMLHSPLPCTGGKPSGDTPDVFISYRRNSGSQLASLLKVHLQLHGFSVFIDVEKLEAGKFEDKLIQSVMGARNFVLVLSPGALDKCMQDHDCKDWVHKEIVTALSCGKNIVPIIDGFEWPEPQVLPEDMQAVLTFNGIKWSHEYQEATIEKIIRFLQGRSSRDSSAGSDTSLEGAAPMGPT

[10] = target: Mitogen-activated protein kinase 7 (Homo sapiens) (UniProt Q13164); assay: Gal4-ERK5 driven luciferase induction – cell-based, HTS, primary screen (AID 1508626;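 active means luciferase signal above three times the same-plate solvent-only control wells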;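 further: luciferase driven by Gal4-ERK5 fusion binding five Gal4 sites before minimal TATA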); conditions: HeLa Gal4-ERK5 transactivation, 18 h, at 5 µM, stronger effect = higher value
Sequence of Mitogen-activated protein kinase 7 (Homo sapiens) (Q13164 whole entry, looked up, the tested form may be a part): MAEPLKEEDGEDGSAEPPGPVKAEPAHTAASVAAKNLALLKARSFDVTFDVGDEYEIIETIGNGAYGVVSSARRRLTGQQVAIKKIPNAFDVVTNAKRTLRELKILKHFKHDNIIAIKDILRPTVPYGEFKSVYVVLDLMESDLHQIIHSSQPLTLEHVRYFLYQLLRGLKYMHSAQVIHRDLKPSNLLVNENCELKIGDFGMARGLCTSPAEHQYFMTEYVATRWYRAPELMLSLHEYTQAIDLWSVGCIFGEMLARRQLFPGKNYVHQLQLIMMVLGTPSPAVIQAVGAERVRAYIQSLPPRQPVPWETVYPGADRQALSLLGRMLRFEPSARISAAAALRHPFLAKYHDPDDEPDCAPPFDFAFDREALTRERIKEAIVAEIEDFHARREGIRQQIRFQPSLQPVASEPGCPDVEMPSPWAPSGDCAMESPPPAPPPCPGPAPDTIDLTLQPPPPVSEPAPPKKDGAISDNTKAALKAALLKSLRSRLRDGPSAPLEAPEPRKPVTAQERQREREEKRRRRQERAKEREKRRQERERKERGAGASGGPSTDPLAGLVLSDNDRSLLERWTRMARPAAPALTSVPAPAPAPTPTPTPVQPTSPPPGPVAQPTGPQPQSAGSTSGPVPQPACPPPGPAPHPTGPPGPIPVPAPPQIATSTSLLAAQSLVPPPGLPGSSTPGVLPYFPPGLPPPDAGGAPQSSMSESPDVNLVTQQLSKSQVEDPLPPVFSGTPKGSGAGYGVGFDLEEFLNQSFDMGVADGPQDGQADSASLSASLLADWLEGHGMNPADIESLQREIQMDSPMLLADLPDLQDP

[11] = EMT-state selective cytotoxicity in co-culture – imaging, PC-3E GFP, TEM4-18 mCherry, primary screen (AID 1345086;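 active means compounds killing one labelled cell type while sparing the other, by normalised counts and ratio limits, not self-fluorescent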;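 further: cells exposed to compound for 72 h before imaging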;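 on red/green cell ratio (normalised): normalised mesenchymal count divided by normalised epithelial count so high means epithelial killing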); conditions: PC-3E GFP / TEM4-18 mCherry co-culture, imaging cell counts, at 1 µM
[12] = viability loss with induced miR-34 in A549 – imaging, A549 dox-inducible miR-34, nuclei and caspase counts, primary screen (AID 1347080;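 active means compounds whose cell count with miR-34 switched on is under 0.7 times the count with it off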); conditions: A549 miR-34 inducible, Hoechst nuclei count, 48 h
[13] = galactose survival enhancers in mitochondrial complex I cybrids – cell-based, galactose medium, ATP luminescence, primary screen (AID 1645843;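 active means z-score of at least 1.8 in each of two replicates, scored against plate mean and spread of sample wells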;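 further: positive z means more ATP and so rescue of galactose-driven cybrid death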); conditions: complex I mutant cybrid cells, 72 h, stronger effect = higher value
[14] = P. berghei load reduction in hepatocytes – cell-based, HepG2, luciferase luminescence, HepG2 viability, primary screen (AID 624349; in the data active means parasite load remaining mostly below about 12%, no sharp cut-off; inactive means mostly above about 10%;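 further: 100% = mean of DMSO negative control wells on the same plate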); conditions: P. berghei liver stage in HepG2, luciferase luminescence, concentration not given here; parasite load remaining: stronger effect = lower value; viability: measured here: HepG2 viability without parasites
[15] = target: 6-phosphogluconate dehydrogenase, decarboxylating (Homo sapiens) (UniProt P52209); assay: inhibition of human phosphogluconate dehydrogenase – biochemical, recombinant enzyme, NADPH absorbance, primary screen (AID 1159550;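 active means at least 20% inhibition of 6-phosphogluconate dehydrogenase activity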); conditions: recombinant 6PGD, NADPH absorbance 341 nm; at 10 µM; stronger effect = higher value
Sequence of 6-phosphogluconate dehydrogenase, decarboxylating (Homo sapiens) (P52209 whole entry, looked up): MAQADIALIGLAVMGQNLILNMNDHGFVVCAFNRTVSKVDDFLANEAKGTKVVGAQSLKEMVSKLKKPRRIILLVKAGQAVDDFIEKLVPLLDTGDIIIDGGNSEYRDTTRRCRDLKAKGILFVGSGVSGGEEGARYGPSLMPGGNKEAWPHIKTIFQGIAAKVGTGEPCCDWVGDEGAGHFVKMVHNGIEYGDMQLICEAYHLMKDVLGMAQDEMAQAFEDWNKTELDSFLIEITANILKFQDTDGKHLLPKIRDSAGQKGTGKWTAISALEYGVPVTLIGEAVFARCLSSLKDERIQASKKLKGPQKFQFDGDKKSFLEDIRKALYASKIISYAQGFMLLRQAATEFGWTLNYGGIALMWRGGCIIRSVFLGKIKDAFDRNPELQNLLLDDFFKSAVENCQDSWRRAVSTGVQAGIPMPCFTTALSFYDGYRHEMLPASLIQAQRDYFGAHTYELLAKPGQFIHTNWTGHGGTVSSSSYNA

[16] = MELAS cybrid and Rieske KO viability enhancers – cell-based, MELAS cybrids, Rieske KO mouse fibroblasts, CellTiter-Glo, primary screen (AID 1508586;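 active means mean z-score across replicates of 1.96 or higher in either the MELAS or the Rieske mutant cell line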;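 further: z relative to plate mean and SD of compound and empty wells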); conditions: low glucose
[17] = stronger effect = lower value, cell number ratio, induced over uninduced
[18] = measured here: relative caspase fold change +Dox/-Dox
[19] = measured here: total cells with miR-34 induction, stronger effect = lower value
[20] = measured here: total cells without miR-34 induction

## C[S+](CC[C@H](N)C(=O)O)C[C@H]1O[C@@H](n2cnc3c(N)ncnc32)[C@H](O)[C@H]1O (some centres not stated)
[1]; at 10 µM
  nuclear beta-catenin stimulation: 0.8% (inactive)
[1]; stimulation, at 2 µM
  nuclear beta-catenin stimulation: 1.9%
[2]
  insulin secretion stimulation: 1.55% (inactive)
[3]
  GLP1 secretion stimulation: -0.4% (inactive)

## CCC(C(=O)OCCOCCN(CC)CC)c1ccccc1 (configuration not stated)
[1]; at 10 µM
  nuclear beta-catenin stimulation: 1.3% (inactive)
[1]; stimulation, at 2 µM
  nuclear beta-catenin stimulation: -2.5%
[2]
  insulin secretion stimulation: 5.45% (inactive)
[3]
  GLP1 secretion stimulation: 7.5% (inactive)

## CCCCC(=O)O[C@]1(C(=O)CO)CC[C@H]2[C@@H]3CCC4=CC(=O)CC[C@]4(C)[C@H]3[C@@H](O)C[C@@]21C
[1]; at 10 µM
  nuclear beta-catenin stimulation: -1.9% (inactive)
[1]; stimulation, at 2 µM
  nuclear beta-catenin stimulation: 0.1%
[2]
  insulin secretion stimulation: 1.5% (inactive)
[4]
  viability decrease: -12.8% (inactive)
[5]
  tube area decrease: -17.7% (inactive)
[3]
  GLP1 secretion stimulation: -1.5% (inactive)
[6]
  inhibition of viability: 7.7% (inactive)
[7]
  viability decrease (inhibition): 6.4% (inactive)
[8]
  viability decrease (inhibition): -15.9% (inactive)
[9]
  remaining NAD: 10 nM (inactive)
[10]
  luciferase signal: 72 AU (inactive)

## NC(=O)C1(N2CCCCC2)CCN(CCCN2c3ccccc3CCc3ccc(Cl)cc32)CC1
[1]; at 10 µM
  nuclear beta-catenin stimulation: 1.5% (inactive)
[1]; stimulation, at 2 µM
  nuclear beta-catenin stimulation: 12.3%
[4]
  viability decrease: 99.5% (active)
[5]
  tube area decrease: 109% (active)
[6]
  inhibition of viability: 99.4% (active)
[7]
  viability decrease (inhibition): 102% (active)
[8]
  viability decrease (inhibition): 102% (active)

## CCOC(=O)[C@H](CCc1ccccc1)N[C@@H](C)C(=O)N1C(=O)N(C)C[C@H]1C(=O)O
[1]; at 10 µM
  nuclear beta-catenin stimulation: 0% (inactive)
[1]; stimulation, at 2 µM
  nuclear beta-catenin stimulation: -1.6%
[2]
  insulin secretion stimulation: 0% (inactive)
[3]
  GLP1 secretion stimulation: 2% (inactive)

## O=C(NC1CCN(CCc2c[nH]c3ccccc23)CC1)c1ccccc1
[1]; at 10 µM
  nuclear beta-catenin stimulation: 1% (inactive)
[1]; stimulation, at 2 µM
  nuclear beta-catenin stimulation: 2%
[2]
  insulin secretion stimulation: 1.25% (inactive)
[3]
  GLP1 secretion stimulation: -4.5% (inactive)

## CCCCC(CC)COC(=O)CC(C(=O)OCC(CC)CCCC)S(=O)(=O)O (configuration not stated)
[1]; at 10 µM
  nuclear beta-catenin stimulation: 2.7% (inactive)
[1]; stimulation, at 2 µM
  nuclear beta-catenin stimulation: -0.9%
[2]
  insulin secretion stimulation: -1.3% (inactive)
[3]
  GLP1 secretion stimulation: 84.6% (active)
[11]; actives lie on both sides, counts scaled to control wells, 1 = unselective
  red/green cell ratio (normalised): 0.91 (inactive)
[11]; measured here: epithelial PC-3E GFP cell survival
  normalised cell number: 0.99
[11]; measured here: mesenchymal TEM4-18 mCherry cell survival
  normalised cell number: 0.9
[12]; [17]
  fold change: 0.854 (inactive)
[12]; [18]
  fold change: 1.07
[12]; [19]
  cell count: 8120
[12]; [20]
  cell count: 9510
[9]
  remaining NAD: 10 nM (inactive)

## COc1ccc2c(c1)c1c3n2CCN(C)C3=NCC1
[1]; at 10 µM
  nuclear beta-catenin stimulation: 1.3% (inactive)
[1]; stimulation, at 2 µM
  nuclear beta-catenin stimulation: 0.5%
[2]
  insulin secretion stimulation: 1.05% (inactive)
[3]
  GLP1 secretion stimulation: 6.4% (inactive)

## CC(COc1ccccc1)NN (configuration not stated)
[1]; at 10 µM
  nuclear beta-catenin stimulation: 1.8% (inactive)
[1]; stimulation, at 2 µM
  nuclear beta-catenin stimulation: 5.4%
[4]
  viability decrease: 26.7% (inactive)
[5]
  tube area decrease: 1.6% (inactive)
[6]
  inhibition of viability: 8% (inactive)
[7]
  viability decrease (inhibition): 19.2% (inactive)
[8]
  viability decrease (inhibition): 7.4% (inactive)

## CCc1cccc(N(C)C(N)=Nc2cccc3ccccc23)c1
[1]; at 10 µM
  nuclear beta-catenin stimulation: -1.6% (inactive)
[1]; stimulation, at 2 µM
  nuclear beta-catenin stimulation: -1.7%
[2]
  insulin secretion stimulation: 60.2% (active)
[3]
  GLP1 secretion stimulation: 1.6% (inactive)
[12]; [17]
  fold change: 1.03 (inactive)
[12]; [18]
  fold change: 1.33
[12]; [19]
  cell count: 7210
[12]; [20]
  cell count: 6970
[13]
  z-score: -1.44 (inactive)

## COc1ccc(/C=N/NC(=O)c2ccncc2)cc1OC
[1]; at 10 µM
  nuclear beta-catenin stimulation: 3.6% (inactive)
[1]; stimulation, at 2 µM
  nuclear beta-catenin stimulation: 8%
[4]
  viability decrease: 2.5% (inactive)
[5]
  tube area decrease: 12.2% (inactive)
[6]
  inhibition of viability: 11.9% (inactive)
[7]
  viability decrease (inhibition): -1% (inactive)
[8]
  viability decrease (inhibition): -0.1% (inactive)

## CCCCC[C@@H](O)CC[C@H]1[C@@H]2Cc3cccc(OCC(=O)O)c3C[C@@H]2C[C@@H]1O
[1]; at 10 µM
  nuclear beta-catenin stimulation: -0.3% (inactive)
[1]; stimulation, at 2 µM
  nuclear beta-catenin stimulation: 0.2%
[2]
  insulin secretion stimulation: -0.45% (inactive)
[3]
  GLP1 secretion stimulation: 8.8% (inactive)

## CC(CC=O)CCCC(C)(C)O (configuration not stated)
[1]; at 10 µM
  nuclear beta-catenin stimulation: 0.5% (inactive)
[1]; stimulation, at 2 µM
  nuclear beta-catenin stimulation: -1.3%
[2]
  insulin secretion stimulation: 0.85% (inactive)
[3]
  GLP1 secretion stimulation: 3.1% (inactive)

## CC(C)=CCCC(C)=CCCC(C)=CCCC=C(C)CCC=C(C)CCC=C(C)C
[1]; at 10 µM
  nuclear beta-catenin stimulation: -0.4% (inactive)
[1]; stimulation, at 2 µM
  nuclear beta-catenin stimulation: 1.7%
[2]
  insulin secretion stimulation: 0.6% (inactive)
[3]
  GLP1 secretion stimulation: -1.9% (inactive)

## Cc1cc(O)c2c(O)c3c(O)cccc3cc2c1
[1]; at 10 µM
  nuclear beta-catenin stimulation: 6.3% (inactive)
[1]; stimulation, at 2 µM
  nuclear beta-catenin stimulation: 4.6%
[4]
  viability decrease: 97% (active)
[5]
  tube area decrease: 67.8% (active)
[6]
  inhibition of viability: 90.6% (active)
[7]
  viability decrease (inhibition): 95.1% (active)
[8]
  viability decrease (inhibition): 95.3% (active)

## CN1CCN(c2cc3c(nn2)Oc2ccccc2N3C)CC1
[1]; at 10 µM
  nuclear beta-catenin stimulation: 0.9% (inactive)
[1]; stimulation, at 2 µM
  nuclear beta-catenin stimulation: 0.3%
[2]
  insulin secretion stimulation: -1.15% (inactive)
[3]
  GLP1 secretion stimulation: 5.9% (inactive)

## O=C(OCCO)c1ccccc1O
[1]; at 10 µM
  nuclear beta-catenin stimulation: 0.5% (inactive)
[1]; stimulation, at 2 µM
  nuclear beta-catenin stimulation: -2.3%
[2]
  insulin secretion stimulation: 0.25% (inactive)
[3]
  GLP1 secretion stimulation: -2.5% (inactive)

## CCC1Nc2cc(Cl)c(S(N)(=O)=O)cc2S(=O)(=O)N1 (configuration not stated)
[1]; at 10 µM
  nuclear beta-catenin stimulation: -0.1% (inactive)
[1]; stimulation, at 2 µM
  nuclear beta-catenin stimulation: -1.8%
[2]
  insulin secretion stimulation: 0.25% (inactive)
[3]
  GLP1 secretion stimulation: 2% (inactive)

## Cc1c(C)c2c(c(C)c1O)CC[C@@](C)(CCC[C@H](C)CCC[C@H](C)CCCC(C)C)O2
[14]
  parasite load remaining: 72.9% (inactive)
  viability: 100%
[1]; at 10 µM
  nuclear beta-catenin stimulation: 0.1% (inactive)
[1]; stimulation, at 2 µM
  nuclear beta-catenin stimulation: 0.4%
[2]
  insulin secretion stimulation: 1% (inactive)
[3]
  GLP1 secretion stimulation: 4.7% (inactive)
[15]
  inhibition: -20.7% (inactive)
[12]; [17]
  fold change: 0.864 (inactive)
[12]; [18]
  fold change: 1.16
[12]; [19]
  cell count: 7550
[12]; [20]
  cell count: 8740
[9]
  remaining NAD: 10 nM (inactive)

## CN1CCN(C2Cc3ccccc3Sc3ccc(Cl)cc32)CC1 (configuration not stated)
[1]; at 10 µM
  nuclear beta-catenin stimulation: 5.2% (inactive)
[1]; stimulation, at 2 µM
  nuclear beta-catenin stimulation: -1.6%
[2]
  insulin secretion stimulation: 6.6% (inactive)
[3]
  GLP1 secretion stimulation: 13.2% (inactive)
[12]; [17]
  fold change: 1.08 (inactive)
[12]; [18]
  fold change: 0.783
[12]; [19]
  cell count: 5640
[12]; [20]
  cell count: 5230
[13]
  z-score: -1.27 (inactive)

## CCCCCCOC(=O)c1cccnc1
[1]; at 10 µM
  nuclear beta-catenin stimulation: 5.7% (inactive)
[1]; stimulation, at 2 µM
  nuclear beta-catenin stimulation: 1.5%
[2]
  insulin secretion stimulation: -1.25% (inactive)
[3]
  GLP1 secretion stimulation: -0.9% (inactive)

## Cc1c(N)cccc1C(F)(F)F
[1]; at 10 µM
  nuclear beta-catenin stimulation: 0.9% (inactive)
[1]; stimulation, at 2 µM
  nuclear beta-catenin stimulation: 5.4%
[4]
  viability decrease: 2.8% (inactive)
[5]
  tube area decrease: 5.6% (inactive)
[6]
  inhibition of viability: 11.2% (inactive)
[7]
  viability decrease (inhibition): 1.3% (inactive)
[8]
  viability decrease (inhibition): 6.9% (inactive)

## NC1=NCC2c3ccccc3Cc3ccccc3N12 (configuration not stated)
[1]; at 10 µM
  nuclear beta-catenin stimulation: -0.3% (inactive)
[1]; stimulation, at 2 µM
  nuclear beta-catenin stimulation: -1%
[2]
  insulin secretion stimulation: 12.5% (inactive)
[3]
  GLP1 secretion stimulation: 4.4% (inactive)
[12]; [17]
  fold change: 0.943 (inactive) and 0.763 (inactive)
[12]; [18]
  fold change: 0.904 and 1
[12]; [19]
  cell count: 9270 and 7910
[12]; [20]
  cell count: 9840 and 10400
[16]; MELAS cybrid survival, CellTiter-Glo 48 h, stronger effect = higher value
  z-score: -0.3 (inactive)
[16]; Rieske KO mouse fibroblast survival, CellTiter-Glo 72 h
  z-score: -0.211
[13]
  z-score: -0.265 (inactive)
